# Screening results: PubChem BioAssay, National Center for Advancing Translational Sciences (NCATS)
# This excerpt belongs to a sample that is enriched for hits.
# NS1 function inh – influenza NS1 inhibition. Potency, µM (top dose mostly 46.1 µM), for inactives: top-dose activity, positive = more growth. hit rate 0.4% among 270,000. AID 2326; note: potency is the fitted concentration of half-maximal effect; actives are rising curves; nearly all actives have a fitted effect of over 50% in size
#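 Read-out: OD600 growth recovery of NS1-expressing budding yeast. Cells grown overnight at 30C in -URA glucose medium, washed, resuspended and diluted 1:100 in 2% galactose assay medium, pH 6.0. Same strain lacking NS1 served as positive control.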
# Cycloheximide cs – counter-screen hit for Shiga toxin inhibitors, cycloheximide | hit rate 12% among 300,000 | AID 2314 | max response, % | cell reporter, cycloheximide protein synthesis inhibition counterscreen; in the data active = max response mostly above about 13%, no sharp cut-off; inactive = mostly below about 14%; note: read at 38.3 µM for the half of the compounds with a filed dose; 0% is about no effect
# Shiga toxin inh – inhibitors of Shiga toxin in Vero cells; Vero cells, Shiga toxin protein synthesis inhibition reporter; inhibition, % at 38.7 µM; hit rate 9.2% among 290,000; in the data active = inhibition mostly above about 28%, no sharp cut-off; inactive = mostly below about 43%; note: 0% is about no effect
# AmpC inh detg – blocks E. coli AmpC beta-lactamase in detergent assay. hit rate 0.041% among 370,000. Potency, µM (top dose mostly 114 µM), for inactives: at the top dose activity change, negative = inhibition, hits mostly inhibitors. AmpC hydrolysis of nitrocefin, absorbance 480 nm, 0.01% Triton. P00811; active = well fitted curve in the direction sought with a large enough effect; inconclusive = small, poorly fitted or top-dose-only effect, or another doubt; inactive = no such curve, though single readings can be large; an effect the other way counts as inactive or inconclusive;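 note: potency is the fitted concentration of half-maximal effect; 0% = no-compound wells and -100% = no-enzyme wells; nearly all actives have a fitted effect of over 25% in size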
# Target sequence (P00811 whole entry, looked up): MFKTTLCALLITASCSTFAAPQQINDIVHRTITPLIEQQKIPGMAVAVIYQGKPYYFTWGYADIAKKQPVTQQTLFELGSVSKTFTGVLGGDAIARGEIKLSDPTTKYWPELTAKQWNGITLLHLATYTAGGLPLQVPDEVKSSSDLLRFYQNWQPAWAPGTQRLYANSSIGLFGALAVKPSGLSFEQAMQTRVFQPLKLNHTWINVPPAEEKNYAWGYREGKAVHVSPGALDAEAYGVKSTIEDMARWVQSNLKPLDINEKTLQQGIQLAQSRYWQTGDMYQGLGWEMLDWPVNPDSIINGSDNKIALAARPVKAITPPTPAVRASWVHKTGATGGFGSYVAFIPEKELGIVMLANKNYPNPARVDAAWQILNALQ
#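 AmpC (5.3 nM in the dispensed reagent) in 20 mM phosphate pH 7.0 with 0.01% (detergent screen) or 0.0001% Triton X-100 was preincubated with compounds for 15 min at room temperature. Nitrocefin was then added from an 800 uM solution, and hydrolysis was followed at 480 nm.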
# AmpC inh no detg – inhibitors of E. coli AmpC beta-lactamase without detergent; Potency, µM (series often up to 57.1 µM), for inactives: at the top dose activity change, negative = inhibition, actives largely listed as inhibitors; P00811; hit rate 0.52% among 330,000; AmpC nitrocefin hydrolysis, absorbance 480 nm, 0.0001% Triton; active = well fitted curve in the direction sought with a large enough effect; inconclusive = small, poorly fitted or top-dose-only effect, or another doubt; inactive = no such curve, though single readings can be large; an effect the other way counts as inactive or inconclusive;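 note: potency is the fitted concentration of half-maximal effect; plate controls were no compound for no effect and no enzyme for full effect; nearly all actives have a fitted effect of over 20% in size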
#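 AmpC (5.3 nM in the dispensed reagent) in 20 mM phosphate pH 7.0 with 0.01% (detergent screen) or 0.0001% Triton X-100 was preincubated with compounds for 15 min at room temperature. Nitrocefin was then added from an 800 uM solution, and hydrolysis was followed at 480 nm.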
# NS1 inh valid – validation of influenza NS1 protein function inhibitors; shares compounds with NS1 function inh; influenza NS1 function cell assay, 15-point titration; activity change, negative = inhibition, % at 32.9 µM; 1,400 tested, under 10 active; AID 492980; note: 0% is about no effect
# PR8 titer – influenza NS1 inhibitors: inhibition of influenza A/PR/8/34 replication. shares compounds with NS1 function inh. MDCK infected influenza A/PR/8/34, virus titer TCID50; stronger effect = lower value. virus titer (log TCID50), log10 TCID50 at 5 µM. hit rate 30% among 95; call rule not given here
# The depositor's hits bear a star; ? = inconclusive; . = not tested or not shown. Unless noted, calls come from the whole dose curve.
SMILES,NS1 function inh,Cycloheximide cs,Shiga toxin inh,AmpC inh detg,AmpC inh no detg,NS1 inh valid,others
O=C(COC(=O)Cc1ccccc1F)NCCNC(=O)COC(=O)Cc1ccccc1F,.,.,.,-18%,41%,.,
COc1ccccc1/C=N/N1C(=O)C2C3C=CC(CC3)C2C1=O (stereo unspecified),.,13,35,2%,-21%,.,
COC(=O)c1ccc(OCC2c3cc(OC)c(OC)cc3CCN2C(=O)Cc2ccc(OC)c(OC)c2)cc1 (stereo unspecified),.,.,.,-5%,.,.,
Cc1ccc(C(=O)CSc2nc(O)cc(=O)[nH]2)cc1C,7.9µM*,1,-2,?,-38%,?,
NC(=O)C1CCCN(Cc2ccc3ccccc3c2)C1 (stereo unspecified),9%,1,-16,?,8%,.,
O=c1oc(CCO)cc2ccccc12,.,.,.,.,-6%,.,
Cc1cccc(N2C(=O)NC(=O)C3(Cc4cc(C)ccc4N(C)C3)C2=O)c1 (stereo unspecified),4.5µM*,-5,-17,?,-31%,13,
c1ccc(CC2CNc3ccccc3CN2)cc1 (stereo unspecified),0.89µM*,12,-2,-2%,-23%,-26,
Cc1cc(C)c(Cn2cnc3nc4c(cc3c2=O)CCCC4)c(C)c1,.,.,.,-4%,.,.,
O=C(NCc1cc(C(F)(F)F)cc(C(F)(F)F)c1)C12CN(Cc3ccccc3)CC1C(c1cccc([N+](=O)[O-])c1)=NO2 (stereo unspecified),22µM*,11,-7,-1%,-9%,-18,PR8 titer=7.3*
CCc1ccccc1NC(=S)/N=C(\N)Nc1nc(C)c2cc(C)ccc2n1,?,3,11,?,-13%,-29,
O=C(NCCSCc1c(F)cccc1Cl)c1ccc(CN2CCOCC2)cc1,13%,-3,12,-2%,72%,.,
O=C(O)CCn1c(=O)sc2ccccc21,-2%,7,-9,-10%,-2%,.,
CCN1CCN(Cc2c(O)ccc3c2O/C(=C\C=C\c2ccccc2)C3=O)CC1,10µM*,33*,65,?,169%,-35,
O=C1NC(=S)S/C1=C/c1ccc(N2CCOCC2)o1,7.9µM*,13,30,11%,-49%,2,
O=C(c1ccc(Br)s1)N(Cc1cccnc1)c1nc2ccc(F)cc2s1,.,.,.,4%,.,.,
CC(=O)c1cccc(NC(=O)CCCN2C(=O)COc3ccc(C)cc32)c1,.,.,.,-7%,.,.,
COc1ccccc1Nc1ccc(C(=O)NCc2cccs2)cn1,-5%,-2,5,-5%,43%,.,
COc1ccc(S(=O)(=O)NCCc2ccco2)cc1OC,3.2µM*,8,29,?,-1%,-1,
Cc1c(NS(=O)(=O)c2ccc3c(c2)OCCO3)cccc1-c1nc2cccnc2s1,15%,16,2,10%,-11%,.,
Cc1nnc(SCC(=O)N(CCC#N)c2ccc3c(c2)OCCO3)s1,.,.,.,?,-2%,.,
Cc1ccc(C(C)C)c(OCc2ccc(C(=O)N/N=C/c3ccc(O)c(O)c3)cc2)c1,13µM*,14*,59*,17%,-19%,14,
